Laboratory results: PubChem BioAssay (Tox21)
A number with no mark means an inactive call. Inconclusive results are not listed. Where a call stands in place of a potency, no number is given. The source made the active and inactive calls. Unless noted, calls follow the shape of the dose curve; as a rule, active = well fitted curve in the direction sought with a large enough effect in the repeat runs; inconclusive = weak or mixed curves; inactive = no such curve, though single readings can be large; an effect the other way counts as inactive or inconclusive.

What was measured:
[1] = molecular target: Thyrotropin receptor (Homo sapiens) (UniProt P16473); test: qHTS assay to identify small molecule agonists of the thyroid stimulating hormone receptor (TSHR) signaling pathway (AID 1224843; calls by dose curve; also: nearly all actives have a fitted effect of over 45% in size)
Summary of the method: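 Agonist-mode screen: TSHR HEK293 cells received test chemicals for half an hour at room temperature, then HTRF cAMP detection reagents for one hour prior to fluorescence measurement. Each chemical ran as a 15-concentration series, triplicated.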

[2] = qHTS assay to identify small molecule agonists of the hypoxia (HIF-1) signaling pathway - cell viability counter screen (AID 1224844; calls by dose curve; also: nearly all actives have a fitted effect of over 50% in size)
Summary of the method: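 Viability counter screen: HRE-bla ME-180 cells plated 5 hrs before compound addition, treated 17 hrs at 37C and 5% CO2, then CellTiter-Glo added after the FRET reporter read; luminescence after 30 min.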

[3] = qHTS assay to identify small molecule agonists of H2AX (AID 1224845; active = well fitted activation curve with a large enough effect in the signal ratio in the repeat runs, not every such curve was filed as active; the % refers to the signal ratio; also: potency is read from the fitted curve at half-maximal effect)
Summary of the method: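 Wild-type CHO-K1 cells, plated overnight, exposed 3hr at 37C to 15 concentrations (0.76% DMSO final). Lysed, then HTRF anti-pH2AX (S139) cryptate and anti-H2AX-d2 antibodies, 24 hr room temperature; 665/620 nm emission read.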

[4] = qHTS assay to identify small molecule agonists of the hypoxia (HIF-1) signaling pathway (AID 1224846; active = well fitted activation curve with a large enough effect in the signal ratio in the repeat runs, not every such curve was filed as active; the % refers to the signal ratio)
Summary of the method: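 Agonist mode reporter screen. ME-180 cells stably expressing bla under HRE control received test compounds in DMSO for 17 hrs (37C, 5% CO2), and beta-lactamase activity was then detected with the CCF4-AM FRET substrate.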

[5] = qHTS assay to identify small molecule agonists of H2AX - cell viability counter screen (AID 1224847; calls by dose curve; also: top concentration of the series differs between compounds; nearly all actives have a fitted effect of over 30% in size)
Summary of the method: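 Viability of CHO-K1 (wild type) cells after 3 hr compound exposure was measured by CellTiter-Glo luminescence.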

[6] = qHTS RealTime-Glo MT Cell Viability Assay in HepG2 cells - 24 hour (AID 1224867); also: nearly all actives have a fitted effect of over 50% in size
Summary of the method: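 HepG2 cells were seeded at 600 cells/well together with NanoLuc luciferase and a cell-permeant prosubstrate, preincubated 5 h at 37 C/5% CO2, then pin-dosed with compounds in DMSO. Nonlytic luminescence from viable cells was read at each time point.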

[7] = qHTS RealTime-Glo MT Cell Viability Assay in HEK293 cells - 32 hour (AID 1224868); also: nearly all actives have a fitted effect of over 50% in size; also: potency is read from the fitted curve at half-maximal effect
Summary of the method: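 HEK293 cells were seeded at 600 cells/well together with NanoLuc luciferase and cell-permeant prosubstrate, preincubated 5 h at 37 C/5% CO2, then given compound in DMSO by pintool. Luminescence from viable-cell prosubstrate reduction was read repeatedly over 40 h.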

[8] = A CellTox Green Cytotoxicity Assay to monitor cytotoxicity in HEK293 cells - 0 hour (AID 1224869); also: nearly all actives have a fitted effect of over 50% in size
Summary of the method: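 Dead-cell fluorescence measured kinetically: asymmetric cyanine dye, HEK293, 600 cells/well, 5 h settle, 23 nL cpd/DMSO, 37 C, reads 0–40 h every 8 h.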

Thyrotropin receptor (Homo sapiens), sequence (P16473 whole entry, looked up): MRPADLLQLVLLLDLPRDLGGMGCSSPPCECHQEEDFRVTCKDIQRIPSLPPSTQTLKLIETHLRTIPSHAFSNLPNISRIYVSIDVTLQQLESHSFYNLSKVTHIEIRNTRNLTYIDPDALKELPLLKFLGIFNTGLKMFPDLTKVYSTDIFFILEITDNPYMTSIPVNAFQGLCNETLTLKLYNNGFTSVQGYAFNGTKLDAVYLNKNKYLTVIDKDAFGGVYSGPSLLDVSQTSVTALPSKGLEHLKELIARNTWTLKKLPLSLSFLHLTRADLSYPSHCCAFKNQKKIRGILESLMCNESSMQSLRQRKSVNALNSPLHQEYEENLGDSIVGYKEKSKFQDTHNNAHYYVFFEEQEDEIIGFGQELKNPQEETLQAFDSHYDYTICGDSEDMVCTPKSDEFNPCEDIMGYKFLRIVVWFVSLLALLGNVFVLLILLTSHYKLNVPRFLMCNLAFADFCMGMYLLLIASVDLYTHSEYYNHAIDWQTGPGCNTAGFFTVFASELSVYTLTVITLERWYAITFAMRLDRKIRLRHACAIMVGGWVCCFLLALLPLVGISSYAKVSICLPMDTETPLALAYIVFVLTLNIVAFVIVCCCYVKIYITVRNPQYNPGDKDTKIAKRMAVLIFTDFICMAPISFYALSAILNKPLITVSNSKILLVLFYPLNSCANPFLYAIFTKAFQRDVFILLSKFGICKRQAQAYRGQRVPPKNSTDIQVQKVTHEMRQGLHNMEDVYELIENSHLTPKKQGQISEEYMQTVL

Row | SMILES | Potency [1] | Potency [2] | Potency [3] | outcome [4] | Potency [5] | outcome [6] | Potency [7] | Potency [8]
1 | O=C(Cl)c1cc(Cl)cc(Cl)c1 | inactive | inactive | inactive | inactive | inactive | inactive | inactive | inactive
2 | CCCCC(CC)COCCC#N (stereo not given) | inactive | inactive | inactive | inactive | inactive | inactive | inactive | inactive
3 | C=CC(C)CCC=C(C)C (stereo not given) | inactive | inactive | inactive | inactive | inactive | inactive | inactive | inactive
4 | CC1(C)C(=O)NC(=O)N1CO | inactive | inactive | inactive | inactive | inactive | inactive | inactive | inactive
5 | O=P(c1ccccc1)(c1ccccc1)c1ccccc1 | inactive | inactive | inactive | inactive | inactive | inactive | inactive | inactive
6 | CCOc1ccccc1O | inactive | inactive | inactive | inactive | inactive | inactive | 1.74 µM (active) | inactive
7 | CC(C(=O)O)c1ccc2c(c1)Cc1cccnc1O2 (stereo not given) | inactive | inactive | inactive | inactive | inactive | inactive | inactive | inactive
8 | CCCCCCCCCCCCCCCCC(=O)O | inactive | inactive | inactive | inactive | inactive | inactive | inactive | inactive
9 | CCc1ccc(C(=O)C(C)CN2CCCCC2)cc1 (stereo not given) | inactive | inactive | inactive | inactive | inactive | inactive | inactive | inactive
10 | CCCC1CCCC(=O)O1 (stereo not given) | inactive | inactive | inactive | inactive | inactive | inactive | inactive | inactive
11 | C/C(=C\C(C)CC(C)CC(C)C)C1CC(=O)OC1=O (stereo not given) | inactive | inactive | inactive | inactive | inactive | inactive | inactive | inactive
12 | O=C1OC(=O)C2CC=CCC12 (stereo not given) | inactive | inactive | inactive | inactive | inactive | inactive | inactive | inactive
13 | COc1ccc(CN(CCN(C)C)c2ncccn2)cc1 | inactive | inactive | inactive | inactive | inactive | inactive | inactive | inactive
14 | CC(CCl)OC(C)CCl (stereo not given) | inactive | inactive | inactive | inactive | inactive | inactive | inactive | inactive
15 | CC(=O)c1ccc(Cl)c(Cl)c1Cl | inactive | inactive | inactive | inactive | inactive | inactive | inactive | inactive
16 | CCCC(=O)OCCC(C)C | inactive | inactive | inactive | inactive | inactive | inactive | inactive | inactive
17 | CC(C)Cc1nccs1 | inactive | inactive | inactive | inactive | inactive | inactive | inactive | inactive
18 | Cc1ccc2c(Cl)cc(Cl)c(O)c2n1 | inactive | inactive | inactive | inactive | inactive | inactive | inactive | inactive
19 | CC(C)(C)c1cc(C=O)cc(C(C)(C)C)c1O | inactive | inactive | inactive | inactive | inactive | inactive | inactive | inactive
20 | CCCCCCCCOCCCN | inactive | inactive | inactive | inactive | inactive | inactive | inactive | inactive
21 | FC1(F)C(F)(F)C(F)(F)C2(F)C(F)(C1(F)F)C(F)(F)C(F)(F)C1(F)C(F)(F)C(F)(F)C(F)(F)C(F)(F)C12F (stereo not given) | inactive | inactive | inactive | inactive | inactive | inactive | inactive | inactive
22 | OCCCO | inactive | inactive | inactive | inactive | inactive | inactive | inactive | inactive
23 | C=CC(=O)NC(C)(C)C | inactive | inactive | inactive | inactive | inactive | inactive | inactive | inactive
24 | COc1ccc(/C=C/S(=O)(=O)NC(=O)c2ccc(C)cc2Cl)cc1 | inactive | inactive | inactive | inactive | inactive | inactive | inactive | inactive
25 | CC(C(=O)O)c1ccc(/C=C2\CCCCC2=O)cc1 (stereo not given) | inactive | inactive | inactive | inactive | inactive | inactive | inactive | inactive
26 | CCCc1ccc(OC)cc1 | inactive | inactive | inactive | inactive | inactive | inactive | inactive | inactive
27 | Oc1ccc(Oc2ccccc2)cc1 | inactive | inactive | 38.1 µM (active) | inactive |  | inactive | 16.5 µM (active) | inactive
28 | COc1ccc(C(=O)Nc2ccccc2)cc1[N+](=O)[O-] | inactive | inactive | inactive | inactive |  | inactive | 24.7 µM (active) | inactive
29 | CCCC1CCOC(C)S1 (stereo not given) | inactive | inactive | inactive | inactive | inactive | inactive | inactive | inactive
